The text below walks through data of PubChem BioAssay (NCATS).

Results filed as inconclusive are left out. Values without a mark were called inactive. Activity calls are given as the source filed them. Calls follow the shape of the dose curve; as a rule, active = well fitted curve in the direction sought with a large enough effect; inconclusive = small, poorly fitted or top-dose-only effect, or another doubt; inactive = no such curve, though single readings can be large; an effect the other way counts as inactive or inconclusive.

For one experiment, the system named is MCC-13. In words: qHTS assay to identify novel small-molecules to repurpose for Merkel cell carcinoma treatment (AID 1296009). Also: nearly all actives have a fitted effect of over 60% in size. The settings on record: MCC and control cell lines, CellTiter-Glo viability, 72 h; series mostly up to 46 µM. The method in brief:
(§1)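 Cell viability measured by CellTiter-Glo following 72 hr compound treatment at 37 degree celsius, with NPC and MIPE libraries tested in 8- and 11-point concentration series.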
For orientation: Quantitative high-throughput screening tests each substance at several concentrations.

The subject of a further experiment is MCC-26. Described as above. The settings on record: MCC and control cell lines, CellTiter-Glo viability, 72 h; series mostly up to 46 µM. The method, boiled down:
as §1
On the technique in general: In ATP-based viability assays light output follows the ATP content of the culture.

The next experiment deals with MKL-1. Described as above. As to conditions: MCC and control cell lines, CellTiter-Glo viability, 72 h; series mostly up to 46 µM. The method, boiled down:
as §1

The test system of a further experiment is MKL-2. The experiment is described as above. As to conditions: MCC and control cell lines, CellTiter-Glo viability, 72 h; series mostly up to 46 µM. The method in brief:
as §1

The next experiment relates to UISO. Described as above. As to conditions: MCC and control cell lines, CellTiter-Glo viability, 72 h; series mostly up to 46 µM. The method, boiled down: as §1
A further experiment deals with WaGa. The description is as above. The settings on record: MCC and control cell lines, CellTiter-Glo viability, 72 h; series mostly up to 46 µM. The method, boiled down: as §1
The next experiment deals with C33A. In words: Primary qHTS to identify gynecologic anti-cancer compounds using libraries of approved drugs and bioactive compounds (AID 1345084). Also: nearly all actives have a fitted effect of over 55% in size. Also: potency is read from the fitted curve at half-maximal effect. The settings on record: Gynecologic cancer cell panel viability, ATPlite luminescence, 48 h; series mostly up to 57.5 µM. The method, boiled down:
(§2)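 Luminescence from the ATPlite ATP-monitoring reagent indicates viable cell number; lower signal means cytotoxicity. Cells received compound 16 h after seeding and were exposed for 48 h across five concentrations.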

The next experiment has as its system CAOV3. The description is as above. The settings on record: Gynecologic cancer cell panel viability, ATPlite luminescence, 48 h; series mostly up to 57.5 µM. The method in brief:
as §2

For a further experiment, the system named is CASKI. Described as above. The settings on record: Gynecologic cancer cell panel viability, ATPlite luminescence, 48 h; series mostly up to 57.5 µM. The method in brief:
as §2

The subject of the next experiment is Es-2. The description is as above. As to conditions: Gynecologic cancer cell panel viability, ATPlite luminescence, 48 h; series mostly up to 57.5 µM. The method, boiled down:
as §2

The subject of a further experiment is HeLa. Described as above. The settings on record: Gynecologic cancer cell panel viability, ATPlite luminescence, 48 h; series mostly up to 57.5 µM. The method, boiled down: as §2
The subject of a further experiment is Hek293T. The description is as above. The settings on record: Gynecologic cancer cell panel viability, ATPlite luminescence, 48 h, control line for the selectivity index; series mostly up to 57.5 µM. The method, boiled down:
as §2

The next experiment deals with JEG-3. Described as above. As to conditions: Gynecologic cancer cell panel viability, ATPlite luminescence, 48 h; series mostly up to 57.5 µM. The method, boiled down:
as §2

In a further experiment the test system is OV90. The experiment is described as above. The settings on record: Gynecologic cancer cell panel viability, ATPlite luminescence, 48 h; series mostly up to 57.5 µM. The method in brief:
as §2

In the next experiment the test system is PA-1. The description is as above. The settings on record: Gynecologic cancer cell panel viability, ATPlite luminescence, 48 h; series mostly up to 57.5 µM. The method in brief: as §2
In another experiment the test system is SKOV3. The description is as above. The settings on record: Gynecologic cancer cell panel viability, ATPlite luminescence, 48 h; series mostly up to 57.5 µM. The method, boiled down:
as §2

The next experiment has as its system Tov-21-G. The experiment is described as above. As to conditions: Gynecologic cancer cell panel viability, ATPlite luminescence, 48 h; series mostly up to 57.5 µM. The method in brief:
as §2

The next experiment relates to Tov112D. The experiment is described as above. The settings on record: Gynecologic cancer cell panel viability, ATPlite luminescence, 48 h; series mostly up to 57.5 µM. The method, boiled down: as §2
Experiment [1] in a line: Drug repurposing screens with cells derived from glioblastoma tumor samples (AID 1345199). Also: nearly all actives have a fitted effect of over 40% in size. As to conditions: GBM patient neurospheres viability, ATP luminescence, 48 h. The method in brief:
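Primary testing used CD133+ neurospheres from four GBM patients, seven concentrations, 48 h exposure and ATP-based viability; confirmation added three slower-growing patient lines.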

A further experiment concerns NIH3T3. In words: qHTS assay to identify novel small-molecules to repurpose for Merkel cell carcinoma treatment (AID 1296009). Also: nearly all actives have a fitted effect of over 60% in size. The settings on record: MCC and control cell lines, CellTiter-Glo viability, 72 h; at 44.8 µM (top of the series) unless noted. The method, boiled down:
as §1

[2] abbreviates: at 45.9 µM (top of the series), tumour line B.
Setting [3] is: at 45.9 µM (top of the series), tumour line D.
The mark [4] stands for this setting: at 20 µM (top of the series), tumour line C.
The mark [5] stands for this setting: at 21.2 µM (top of the series), tumour line B.
Setting [6] is: at 21.2 µM (top of the series), tumour line D.
Where [7] appears, read: at 21.3 µM (top of the series), tumour line A.
% is scaled to controls: 0 for no effect and ±100 for the full control effect.

Take `CCN(CC)CCOC(=O)C1(C2CCCCC2)CCCCC1`: the Potency entry with MCC-13, in the experiment with MCC-26, with MKL-1, in the experiment on MKL-2, in the experiment with UISO and in the experiment on WaGa was “inactive” in each case. Also, the Potency entry in the experiment with C33A, with CAOV3, with CASKI, in the experiment with Es-2, with HeLa and with Hek293T was “inactive” throughout. In addition, the Potency entry with JEG-3, in the experiment with OV90, in the experiment with PA-1, with SKOV3, in the experiment with Tov-21-G and in the experiment on Tov112D was “inactive” in each case.

Turning to `C[C@]12CC[C@@H]3c4ccc(O)cc4CC[C@H]3[C@@H]1CCC2=O`, the Potency result with MCC-13, in the experiment on MCC-26, with MKL-1, in the experiment with MKL-2, in the experiment on UISO and with WaGa was “inactive” in each case. In addition, the Potency result in the experiment with C33A, in the experiment with CAOV3, in the experiment with CASKI, with Es-2, in the experiment on Hek293T and with JEG-3 was “inactive” in each case. Besides, the Potency result in the experiment on OV90, in the experiment with PA-1, with SKOV3, in the experiment on Tov-21-G and in the experiment with Tov112D was “inactive” throughout. The Potency with HeLa is 28.2 µM (active). Besides, the activity, negative = cell killing was -16.5% in experiment [1] (setting [2]); -20.7% in experiment [1] (setting [3]); -9.33% in experiment [1] (at 46.1 µM (top of the series), tumour line C).

With `NS(=O)(=O)c1cc2c(cc1Cl)NC(CSCc1ccccc1)=NS2(=O)=O`, the Potency entry with MCC-13, in the experiment on MCC-26, in the experiment on MKL-1, in the experiment with MKL-2, in the experiment with UISO and in the experiment with WaGa was “inactive” throughout. Also, the Potency result in the experiment with C33A, in the experiment on CASKI, in the experiment with Es-2, in the experiment with HeLa, with Hek293T and in the experiment on JEG-3 was “inactive” in each case. The Potency entry with OV90, in the experiment on PA-1, with SKOV3, in the experiment on Tov-21-G and in the experiment with Tov112D was “inactive” throughout. In addition, in the experiment on NIH3T3, the result was inactive. The activity, negative = cell killing in [1] (setting [4]) is 5.29%; in [1] (setting [5]), -6.25%; in experiment [1] (setting [6]) it was -24.5%; in experiment [1] (setting [7]) it was -18.3%.

Consider `COc1ccccc1O`, for which the Potency entry with MCC-13, with MCC-26, in the experiment with MKL-1, in the experiment on MKL-2, in the experiment on UISO and in the experiment with WaGa was “inactive” each time. Also, the Potency result in the experiment on C33A, with CAOV3, with CASKI, in the experiment on Es-2, in the experiment on HeLa and in the experiment with Hek293T was “inactive” each time. Besides, the Potency entry with JEG-3, with OV90, in the experiment with PA-1, with SKOV3, in the experiment with Tov-21-G and with Tov112D was “inactive” throughout.

Regarding `Nc1ccc(S(=O)(=O)NC(=O)c2ccccc2)cc1`, the Potency entry in the experiment on MCC-13, in the experiment on MCC-26, with MKL-1, in the experiment with MKL-2, in the experiment on UISO and with WaGa was “inactive” throughout. The Potency result in the experiment on C33A, in the experiment on CAOV3, with CASKI, in the experiment with Es-2, with HeLa and with Hek293T was “inactive” throughout. For the same compound, the Potency result in the experiment on JEG-3, with OV90, in the experiment with PA-1, in the experiment on SKOV3, with Tov-21-G and in the experiment with Tov112D was “inactive” throughout. The activity, negative = cell killing in [1] (setting [4]) was -23.5%; in [1] (setting [5]), -10.1%; in [1] (setting [6]), -27.1%; in [1] (setting [7]), -8.76%.

On to `Oc1ccc(C(O)CNCCCCCCNCC(O)c2ccc(O)c(O)c2)cc1O` (stereo unspecified), for which the Potency entry in the experiment with MCC-13, with MCC-26, with MKL-1, with MKL-2, in the experiment on UISO and in the experiment with WaGa was “inactive” in each case. In addition, the Potency result with C33A, in the experiment with CAOV3, in the experiment with CASKI, in the experiment on Es-2, in the experiment with HeLa and in the experiment on Hek293T was “inactive” throughout. For the same compound, the Potency result in the experiment with JEG-3, with OV90, in the experiment on PA-1, in the experiment on SKOV3, in the experiment with Tov-21-G and with Tov112D was “inactive” each time. The activity, negative = cell killing is -10.1% in experiment [1] (setting [2]) and -27.7% in experiment [1] (setting [3]).
